Measurements reported in PubChem BioAssay (EPA / NIEHS).
Records with an inconclusive call do not appear. Activity calls are given as the source filed them. Rule for the calls, unless noted: active = hit-call score of the fitted dose curve at least 0.9, where 1 is the maximum; inactive = score below 0.9.

Experiments:
[1] = target: CCAAT/enhancer-binding protein beta (Homo sapiens) (UniProt P17676); assay: ATG_C_EBP_CIS: Attagene CIS-FACTORIAL HepG2 Assay for human CCAAT/Enhancer Binding Protein (C/EBP) beta (AID 2282927); conditions: HepG2 Attagene cis-factorial transcription factor reporter; actives raise or lower the signal
Sequence of CCAAT/enhancer-binding protein beta (Homo sapiens) (P17676 whole entry, looked up, the tested form may be a part): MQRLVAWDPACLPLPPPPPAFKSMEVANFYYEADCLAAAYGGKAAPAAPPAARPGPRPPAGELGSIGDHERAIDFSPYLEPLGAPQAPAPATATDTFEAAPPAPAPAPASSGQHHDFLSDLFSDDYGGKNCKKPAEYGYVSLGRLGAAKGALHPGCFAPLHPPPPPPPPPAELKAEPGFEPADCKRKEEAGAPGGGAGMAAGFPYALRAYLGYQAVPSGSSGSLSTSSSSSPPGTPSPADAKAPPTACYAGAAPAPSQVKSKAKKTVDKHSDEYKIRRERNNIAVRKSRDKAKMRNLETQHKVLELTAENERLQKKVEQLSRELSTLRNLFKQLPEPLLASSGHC
In short: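 Endogenous C/EBPb-driven reporter transcripts measured in transfected human HepG2 cells at 24 h via RT-PCR and capillary electrophoresis of labelled fragments. Activity fitted in both directions relative to DMSO baseline.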

[2] = ATG_CMV_CIS: Attagene CIS-FACTORIAL HepG2 Assay for human CMV (Internal Marker) (AID 2282928); conditions: HepG2 CMV promoter reporter, transcription factor profiling; actives raise or lower the signal;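 note: endpoint acts as a background internal control marker rather than a target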
In short: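 Readout: fluorescent reporter cDNA fragments separated by capillary electrophoresis after RT-PCR and HpaI cut. Cells: HepG2 carrying transfected cis-promoter reporter constructs, dosed 24 h. Endpoint serves as background internal-marker control, fit bidirectionally versus DMSO.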

[3] = ATG_DR4_LXR_CIS: Attagene CIS-FACTORIAL HepG2 Assay for human Liver X Receptor (LXR), DR4 submotif (AID 2282929); conditions: HepG2 Attagene DR4 cis-reporter, mRNA transcription; actives raise or lower the signal
In short: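 Measures endogenous transcription factor activity via a DR4-driven reporter transcript in human HepG2 cells. Compounds incubated 24 h; mRNA quantified by RT-PCR and capillary electrophoresis, analysed as gain or loss of signal versus DMSO.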

[4] = ATG_AP_1_CIS: Attagene CIS-FACTORIAL HepG2 Assay for human Activator Protein 1 (AP-1) (AID 2282931); conditions: HepG2 Attagene cis-factorial AP-1 reporter mRNA; actives raise or lower the signal
In short: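 Bidirectional concentration-response fitting against DMSO controls. Underlying signal: reporter mRNA from cis-promoter constructs in transiently transfected HepG2, measured after 24 h by RT-PCR and capillary electrophoresis.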

[5] = ATG_AP_2_CIS: Attagene CIS-FACTORIAL HepG2 Assay for human Activator Protein 2 (AP-2) (AID 2282932); conditions: HepG2 AP-2 cis-reporter, Attagene transcription factor profiling; actives raise or lower the signal
In short: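 Transiently transfected HepG2 cells are exposed to chemical for 24 h. Reporter transcripts are then measured as fluorescence following RT-PCR and capillary separation, and gain- or loss-of-signal is fitted relative to DMSO.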

[6] = ATG_BRE_CIS: Attagene CIS-FACTORIAL HepG2 Assay for human Bone Morphogenetic Protein (BMP) Response Element (BRE) (AID 2282933); conditions: HepG2 BMP response element reporter, Attagene transcription factor profiling; actives raise or lower the signal
In short: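 Fluorescence-labelled reporter cDNA fragments, separated by capillary electrophoresis, gave the signal for this component of a 52-readout multiplex. HepG2 cells were transfected, exposed to chemicals for 24 h, and compared with DMSO using bidirectional fitting.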

[7] = target: Transcription factor E2F1 (Homo sapiens) (UniProt Q01094); assay: ATG_E2F_CIS: Attagene CIS-FACTORIAL HepG2 Assay for human E2F Transcription Factor 1 (AID 2282935); conditions: HepG2 Attagene cis-reporter, E2F reporter RNA transcripts; actives raise or lower the signal
Sequence of Transcription factor E2F1 (Homo sapiens) (Q01094 whole entry, looked up): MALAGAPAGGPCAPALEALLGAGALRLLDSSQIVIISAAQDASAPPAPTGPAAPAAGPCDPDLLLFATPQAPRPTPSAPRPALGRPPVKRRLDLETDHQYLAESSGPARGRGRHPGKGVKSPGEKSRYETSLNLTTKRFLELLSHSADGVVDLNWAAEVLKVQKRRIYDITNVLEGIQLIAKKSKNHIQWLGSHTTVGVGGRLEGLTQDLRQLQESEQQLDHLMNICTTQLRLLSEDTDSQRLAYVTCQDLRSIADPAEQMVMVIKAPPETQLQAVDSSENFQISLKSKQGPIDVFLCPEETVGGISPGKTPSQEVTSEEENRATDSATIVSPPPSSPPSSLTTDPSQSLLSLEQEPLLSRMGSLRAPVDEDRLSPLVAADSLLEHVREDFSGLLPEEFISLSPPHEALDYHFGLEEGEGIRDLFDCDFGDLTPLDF
In short: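 Fluorescent RT-PCR products, digested with HpaI for 2 h at 37 C, are separated by capillary electrophoresis. Source RNA comes from transfected HepG2 cultures treated for 24 h.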

[8] = ATG_E_Box_CIS: Attagene CIS-FACTORIAL HepG2 Assay for human Enhancer Box (E-box) (AID 2282936); conditions: HepG2 E-box cis-reporter transcription, actives raise or lower the signal
In short: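 Fluorescent reporter fragments separated by capillary electrophoresis gave the signal; mRNA came from HepG2 cells transfected with cis-element reporters and treated 24 h. Curves fitted bidirectionally relative to DMSO controls.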

[9] = ATG_M_61_CIS: Attagene CIS-FACTORIAL HepG2 Assay for M61 Transcription Factor (Internal Marker) (AID 2282937); conditions: HepG2 Attagene CIS-FACTORIAL M61 internal marker reporter; actives raise or lower the signal
In short: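 Fluorescence from labelled cDNA fragments, separated by capillary electrophoresis, quantifies reporter induction. HepG2 cells bearing transiently transfected cis-promoter MRTUs were incubated with test chemical for 24 h; DMSO defined baseline for gain/loss fitting.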

[10] = ATG_EGR_CIS: Attagene CIS-FACTORIAL HepG2 Assay for human Early Growth Response 1 (EGR1) (AID 2282938); conditions: HepG2 Attagene CIS-FACTORIAL EGR reporter mRNA; actives raise or lower the signal
In short: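 Cell-based multiplex transcription assay: HepG2 carrying transfected cis-element reporter units, 24 h chemical treatment. Fluorescence from capillary electrophoresis of RT-PCR products gives mRNA levels; fitting is bidirectional relative to DMSO.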

[11] = ATG_Ets_CIS: Attagene CIS-FACTORIAL HepG2 Assay for human Erythroblast Transformation Specific (ETS) (AID 2282941); conditions: HepG2 ETS cis-reporter transcription, actives raise or lower the signal
In short: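 RT-PCR/capillary electrophoresis fluorescence read-out of reporter mRNA; HepG2 transient multi-reporter transfection; 24 h compound exposure; gain or loss of signal fitted bidirectionally relative to DMSO.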

[12] = ATG_GATA_CIS: Attagene CIS-FACTORIAL HepG2 Assay for human GATA Binding Protein (AID 2282944); conditions: HepG2 GATA cis-element reporter, Attagene multiplex mRNA; actives raise or lower the signal
In short: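 Cells: HepG2, transiently transfected with cis-regulated reporter transcription units. Exposure: 24 h. Detection: RT-PCR plus capillary electrophoresis of FAM-labeled fragments. Analysis: bidirectional, DMSO as baseline.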

[13] = ATG_GLI_CIS: Attagene CIS-FACTORIAL HepG2 Assay for human Zinc Finger Protein GLI1 (AID 2282945); conditions: HepG2, Attagene cis-factorial reporter mRNA, GLI element; actives raise or lower the signal
In short: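 Bidirectional curve fits relative to DMSO, using reporter mRNA levels from RT-PCR plus capillary electrophoresis. Cells were HepG2 transiently carrying cis-regulated reporter constructs, harvested 24 h after dosing.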

[14] = ATG_ISRE_CIS: Attagene CIS-FACTORIAL HepG2 Assay for human Interferon Regulatory Factor 1 (IRF1) binding to an Interferon-Stimulated Response Element (ISRE) (AID 2282948); conditions: HepG2 ISRE cis-reporter (Attagene), mRNA transcription readout; actives raise or lower the signal
In short: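 Read-out: fluorescent RT-PCR products resolved by capillary electrophoresis, reporting endogenous transcription factor activity via ISRE-driven reporter mRNA in transfected HepG2 cells dosed for 24 h; gain or loss fitted relative to DMSO.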

[15] = ATG_M_32_CIS: Attagene CIS-FACTORIAL HepG2 Assay for M32 Transcription Factor (Internal Marker) (AID 2282949); conditions: HepG2 Attagene cis-factorial M32 reporter, mRNA; actives raise or lower the signal;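 note: background control marker of the multiplexed CIS panel rather than a real target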
In short: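 Using DMSO as baseline, bidirectional curve fits were applied to reporter mRNA signals. These came from transiently transfected HepG2 cells exposed for 24 h, with RNA analysed by RT-PCR, FAM primer extension, HpaI digestion and CE.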

[16] = ATG_M_06_CIS: Attagene CIS-FACTORIAL HepG2 Assay for M06 Transcription Factor (Internal Marker) (AID 2282950); conditions: HepG2 Attagene CIS-FACTORIAL M06 internal marker reporter; actives raise or lower the signal
In short: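 Measured 24 h post-dosing in transiently transfected HepG2 cells, this internal-marker endpoint reports reporter mRNA via RT-PCR with fluorescent primer extension and capillary electrophoresis. DMSO served as negative control and baseline for bidirectional fitting.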

[17] = ATG_MRE_CIS: Attagene CIS-FACTORIAL HepG2 Assay for human Metal Responsive Element (MRE) (AID 2282954); conditions: HepG2 MRE cis-reporter transcription, Attagene multiplex; actives raise or lower the signal
In short: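 Multiplexed cis-reporter assay in human HepG2 liver cells, 24 h incubation with test chemical. Reporter transcripts measured by RT-PCR and capillary electrophoresis; values from bidirectional curve fitting versus DMSO.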

[18] = ATG_PXRE_CIS: Attagene CIS-FACTORIAL HepG2 Assay for human Pregnane X Receptor Element (PXRE) (AID 2282957); conditions: HepG2 Attagene CIS-FACTORIAL PXRE reporter, mRNA; actives raise or lower the signal
In short: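 Bidirectional activity, baselined to DMSO, derived from reporter mRNA fluorescence (RT-PCR plus capillary electrophoresis) in HepG2 cells bearing cis-promoter reporter units, 24 h exposure.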

[19] = ATG_Sox_CIS: Attagene CIS-FACTORIAL HepG2 Assay for human SRY-box transcription factor (SOX) (AID 2282960); conditions: HepG2 Attagene cis-factorial SOX reporter, mRNA; actives raise or lower the signal
In short: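 After 24 h of chemical treatment, transfected HepG2 reporter cells are lysed for total RNA. Transcript levels come from RT-PCR with labelled primer extension and capillary electrophoresis, analysed bidirectionally versus DMSO.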

[20] = target: Androgen receptor (Homo sapiens) (UniProt P10275); assay: ATG_AR_TRANS: Attagene TRANS-FACTORIAL HepG2 Assay for human Androgen Receptor (AR) (AID 2282973; active = hit-call score of the fitted dose curve at least 0.9, where 1 is the maximum); conditions: HepG2 Attagene TRANS-FACTORIAL AR reporter transcription
Sequence of Androgen receptor (Homo sapiens) (P10275 whole entry, looked up, the tested form may be a part): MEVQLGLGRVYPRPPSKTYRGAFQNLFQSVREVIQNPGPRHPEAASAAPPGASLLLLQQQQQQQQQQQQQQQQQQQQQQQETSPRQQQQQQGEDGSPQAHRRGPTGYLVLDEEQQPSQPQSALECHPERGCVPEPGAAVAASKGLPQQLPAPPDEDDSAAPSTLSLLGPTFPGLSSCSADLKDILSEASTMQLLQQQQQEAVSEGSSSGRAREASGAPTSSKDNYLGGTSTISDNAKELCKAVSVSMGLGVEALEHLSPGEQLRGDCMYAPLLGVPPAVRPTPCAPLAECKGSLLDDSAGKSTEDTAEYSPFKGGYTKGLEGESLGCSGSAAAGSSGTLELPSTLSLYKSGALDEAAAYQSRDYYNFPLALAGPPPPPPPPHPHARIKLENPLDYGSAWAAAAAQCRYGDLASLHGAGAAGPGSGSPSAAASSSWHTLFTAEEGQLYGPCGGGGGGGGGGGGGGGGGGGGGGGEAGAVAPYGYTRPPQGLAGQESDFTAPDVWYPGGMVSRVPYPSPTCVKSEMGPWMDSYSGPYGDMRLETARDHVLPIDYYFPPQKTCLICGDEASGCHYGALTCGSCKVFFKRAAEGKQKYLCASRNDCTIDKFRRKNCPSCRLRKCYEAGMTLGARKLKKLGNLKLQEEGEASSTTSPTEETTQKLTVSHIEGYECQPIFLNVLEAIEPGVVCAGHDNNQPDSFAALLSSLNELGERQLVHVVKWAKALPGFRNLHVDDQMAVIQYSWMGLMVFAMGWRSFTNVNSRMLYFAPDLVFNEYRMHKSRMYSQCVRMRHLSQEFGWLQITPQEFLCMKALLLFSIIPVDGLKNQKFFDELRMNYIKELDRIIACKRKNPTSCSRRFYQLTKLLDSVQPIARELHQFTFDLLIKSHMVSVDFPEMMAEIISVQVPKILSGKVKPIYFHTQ
In short: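 Chimeric nuclear receptor–Gal4 activity was assessed in human HepG2 hepatocytes after 24 h chemical dosing. Induced reporter mRNA was detected via labelled RT-PCR fragments on capillary electrophoresis, and gain of signal was analysed against DMSO.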

Measured: AC50

N#CC(c1ccccc1)c1ccccc1
active: [18] 11.1 µM
not listed: [20]
inactive: all other assays above

CCCCCCCCCCCC[N+](C)(C)Cc1ccccc1
inactive: [20]

Nc1ccccc1C(=O)Oc1ccc2ccccc2c1
active: [2] 77 µM | [3] 63.9 µM | [5] 66.8 µM | [6] 161 µM | [11] 75.7 µM | [12] 143 µM | [13] 70.9 µM | [17] 67.2 µM | [19] 166 µM
inactive: all other assays above

N[C@H]1C(O)O[C@H](CO)[C@H](O)[C@@H]1O (stereo partly drawn)
inactive: [20]

BrCBr
not listed: [20]
inactive: all other assays above

Clc1ccc(-c2ccccc2)cc1
active: [2] 139 µM | [4] 170 µM | [18] 42.7 µM
not listed: [20]
inactive: all other assays above

O=P(O)(Oc1ccccc1)Oc1ccccc1
active: [18] 74.2 µM
not listed: [20]
inactive: all other assays above

Nc1cc(Cl)cc(Cl)c1
not listed: [20]
inactive: all other assays above

CCCCOC(=O)CCC(=O)OCCCC
not listed: [20]
inactive: all other assays above

CCOC(=O)N(C)N=O
active: [18] 26.1 µM
not listed: [20]
inactive: all other assays above

CCCC=NO
not listed: [20]
inactive: all other assays above

C=CCN(CC=C)C(=O)C(Cl)Cl
active: [18] 43.9 µM
not listed: [20]
inactive: all other assays above
